# Test results taken from PubChem BioAssay (NCI).
# Compounds without any hit were thinned out: in the full panel of roughly 83,000, 20% have a hit.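 The endpoint reported here, percent growth, reads 100 for growth as untreated, 0 for no net growth and -100 for all cells dead.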 The source made the active and inactive calls. The calls were made as follows: active = growth percent below 10; inactive = the rest.
# Key:
# Assay in all cases: NCI-60 one-dose screen, 48 h (100 = growth as untreated, 0 = no growth, -100 = all killed)
# Conditions in all cases: 10 µM unless noted
# HCT-15 colon = tested on: HCT-15 colon
# HT29 colon = tested on: HT29 colon
# SNB-75 CNS = tested on: SNB-75 CNS
# SNB-19 CNS = tested on: SNB-19 CNS
# U251 CNS = tested on: U251 CNS
# PC-3 prostate = tested on: PC-3 prostate
# SK-MEL-5 melanoma = tested on: SK-MEL-5 melanoma
# UACC-62 melanoma = tested on: UACC-62 melanoma
# LOX IMVI melanoma = tested on: LOX IMVI melanoma
# SK-MEL-28 melanoma = tested on: SK-MEL-28 melanoma
Structure (SMILES),growth (HCT-15 colon),growth (HT29 colon),growth (SNB-75 CNS),growth (SNB-19 CNS),growth (U251 CNS),growth (PC-3 prostate),growth (SK-MEL-5 melanoma),growth (UACC-62 melanoma),growth (LOX IMVI melanoma),growth (SK-MEL-28 melanoma)
CCOC(=O)C1=C(C)Nc2nc3ccccc3n2C1c1cccc(Br)c1 (stereo not given),48.5% (inactive),49.3% (inactive),53.9% (inactive),77.2% (inactive),88.8% (inactive),84.1% (inactive),80.4% (inactive),60.3% (inactive),82.3% (inactive),84.9% (inactive)
COc1cc2c3c(n(CCCNC4CCCC4)c(=O)c2cc1OC)-c1cc2c(cc1C3=O)OCO2,-68.6% (active),-55.1% (active),84.9% (inactive),46.2% (inactive),-87.9% (active),-84.7% (active),95% (inactive),74% (inactive),-82.3% (active),95.8% (inactive)
CCOC(=O)c1nn(-c2ccccc2)c(=O)c2c(N)c(C#N)c(-c3cccs3)cc12,87.6% (inactive),61.9% (inactive),-8.81% (active),70.5% (inactive),77.3% (inactive),79.9% (inactive),96.4% (inactive),85.8% (inactive),73% (inactive),99.9% (inactive)
CCCCCCNC(=O)Oc1ccc(/C(=C(/C)c2ccccc2)c2ccc(OCCN(C)C)cc2)cc1,-32.3% (active),-25.6% (active),73.5% (inactive),64.4% (inactive),54.7% (inactive),70.6% (inactive),78.2% (inactive),52.8% (inactive),13.8% (inactive),55.1% (inactive)
CC[C@@](C)(NC(=O)C(C)(C)NC(=O)[C@@H](NC(=O)[C@@H]1CCCN1C(=O)C(C)(C)NC(=O)[C@H](CC(C)C)NC(=O)CNC(=O)C(C)(C)NC(=O)[C@@H](NC(=O)C(C)(C)NC(=O)[C@H](CCC(N)=O)NC(=O)[C@H](C)NC(=O)C(C)(C)NC(=O)[C@H](C)NC(=O)C(C)(C)NC(=O)[C@@H]1CCCN1C(=O)C(C)(C)NC(C)=O)C(C)C)C(C)C)C(=O)N[C@@H](CCC(N)=O)C(=O)N[C@@H](CCC(N)=O)C(=O)N[C@H](CO)Cc1ccccc1,98% [4.25 µM] (inactive),17.4% [4.25 µM] (inactive),3.47% [4.25 µM] (active),21% [4.25 µM] (inactive),33.1% [4.25 µM] (inactive),16.2% [4.25 µM] (inactive),-39.8% [4.25 µM] (active),47.5% [4.25 µM] (inactive),4.55% [4.25 µM] (active),27.5% [4.25 µM] (inactive)
C=C(C)[C@@H]1CC[C@]2(C(=O)ON)CC[C@]3(C)[C@H](CC[C@@H]4[C@@]5(C)C/C(=C/c6ccc(Br)cc6)C(=O)C(C)(C)[C@@H]5CC[C@]43C)[C@@H]12,57.8% (inactive),71.5% (inactive),104% (inactive),78.2% (inactive),70.8% (inactive),45.8% (inactive),86.1% (inactive),59.5% (inactive),69.7% (inactive),84.7% (inactive)
CCC(CC)N1C(=O)/C(=c2\sc3n(c2=O)C2C(NN=3)N(CC)C(=O)N2CC)c2ccccc21 (stereo not given),10.4% (inactive),5.44% (active),-4.75% (active),26.4% (inactive),27.1% (inactive),33.7% (inactive),-20.1% (active),15.2% (inactive),17.9% (inactive),58.6% (inactive)
COc1ccc(-c2nc3cc(Cl)c(Cl)cc3n2CC(=O)N=Nc2c(O)[nH]c3ccc(Cl)cc23)cc1,5.04% (active),25% (inactive),57.9% (inactive),36.1% (inactive),17.1% (inactive),37.6% (inactive),38.3% (inactive),38.6% (inactive),-58.1% (active),-21.5% (active)
COc1ccc(CCN2C(=O)CSC2=S)cc1OC,84% (inactive),109% (inactive),112% (inactive),99.9% (inactive),99.5% (inactive),91.2% (inactive),85.2% (inactive),97% (inactive),56.6% (inactive),102% (inactive)
Cn1c2ccccc2c2c3c(c4c5ccc(Br)cc5oc4c21)C(=O)N(O)C3=O,74.6% (inactive),86.6% (inactive),54.3% (inactive),69.5% (inactive),60.5% (inactive),65.8% (inactive),75.6% (inactive),49.2% (inactive),-88.8% (active),105% (inactive)
CCc1ccc(NC(=O)N[C@@H](Cc2cccc(F)c2)C(=O)N[C@@H]2C(=O)N3CCC[C@H]3C(=O)N3CCCC[C@H]3C(=O)N[C@@H](CO)C(=O)N3C[C@H](C)C[C@H]3C(=O)O[C@H]2C)c(F)c1,15.1% (inactive),36.1% (inactive),26.4% (inactive),28.1% (inactive),30.9% (inactive),17.5% (inactive),0.508% (active),27.2% (inactive),24.9% (inactive),44.6% (inactive)
COc1cc(/C=C/C(=O)c2ccc(NC(=O)CSc3nnc(-c4ccc5nc(-c6ccccc6)[nH]c5c4)o3)cc2)cc(OC)c1OC,87.6% (inactive),104% (inactive),81.1% (inactive),84.4% (inactive),80.6% (inactive),99% (inactive),92.2% (inactive),83% (inactive),56% (inactive),93.4% (inactive)
CC[C@]12C=CCN3CC[C@]4(C(=C(C(=O)OC)C1)Nc1cc5c(cc14)[C@@H]1[C@H](O5)[C@@H](O)[C@@]4(CC)CC(C(=O)OC)=C5Nc6cc(OC)ccc6[C@@]56CCN1[C@@H]46)[C@@H]32,-19.9% (active),2.83% (active),21.1% (inactive),3.1% (active),3.18% (active),9.02% (active),-2.36% (active),8.98% (active),-85.9% (active),1.92% (active)
Cc1ccc(Cc2cnc(NC(=O)/C(C#N)=C/c3ccc(-c4ccc(Cl)cc4)o3)s2)cc1,93.3% (inactive),97.1% (inactive),94.9% (inactive),106% (inactive),102% (inactive),87.6% (inactive),92.4% (inactive),95.4% (inactive),81.3% (inactive),103% (inactive)
O=C(c1cccc(F)c1)n1ccc2cc(NC(=S)Nc3cccnc3)ccc21,89.6% (inactive),103% (inactive),90.6% (inactive),86.5% (inactive),95.1% (inactive),96.5% (inactive),99.6% (inactive),86.8% (inactive),99% (inactive),106% (inactive)
CN(c1ccc(Cl)cc1)S(=O)(=O)c1ccc(-c2cnc(C3CC3)o2)cc1,15.6% (inactive),15% (inactive),43% (inactive),44.4% (inactive),32.3% (inactive),22.3% (inactive),10.2% (inactive),37.3% (inactive),12.9% (inactive),65.2% (inactive)
